Our source for the outcome and AC50 values is PubChem BioAssay (EPA / NIEHS).

Structures are written as SMILES. Results filed as inconclusive are left out. Activity calls are given as the source filed them. Rule for the calls, unless noted: active = hit-call score of the fitted dose curve at least 0.9, where 1 is the maximum; inconclusive = response in the unintended direction; inactive = score below 0.9.

The nature of experiment [1]: ATG_TAL_CIS: Attagene CIS-FACTORIAL HepG2 Assay for human TAL Basal Promoter (AID 2282966; active = hit-call score of the fitted dose curve at least 0.9, where 1 is the maximum; inactive = score below 0.9;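 note: background control endpoint measuring basal TAL promoter reporter mRNA not a specific factor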). To be noted: HepG2 Attagene cis-factorial TAL promoter reporter; actives raise or lower the signal. The method in brief: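 HepG2, transient MRTU transfection, 24 h compound exposure; RNA → oligo(dT) RT → PCR → 6-FAM primer extension → HpaI digest → CE fluorescence. Bidirectional curve fit vs DMSO. Background-control readout.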

A short description of experiment [2]: ATG_TGFb_CIS: Attagene CIS-FACTORIAL HepG2 Assay for human Transforming Growth Factor (TGF) (AID 2282967; active = hit-call score of the fitted dose curve at least 0.9, where 1 is the maximum; inactive = score below 0.9). To be noted: HepG2 Attagene CIS TGFb reporter, mRNA transcription; actives raise or lower the signal. The method in brief: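 HepG2 cells transiently transfected with cis-promoter-driven multiple reporter units measure endogenous TF activity; reporter mRNA quantified at 24 h by RT-PCR, FAM labeling, HpaI digestion and capillary electrophoresis. Bidirectional fit vs DMSO.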

Experiment [3] has as its target X-box-binding protein 1 (Homo sapiens) (UniProt P17861). In words: ATG_Xbp1_CIS: Attagene CIS-FACTORIAL HepG2 Assay for human X-box Binding Protein 1 (XBP1) (AID 2282972; active = hit-call score of the fitted dose curve at least 0.9, where 1 is the maximum; inactive = score below 0.9). To be noted: HepG2 XBP1 cis-element reporter, Attagene multiplex; actives raise or lower the signal. The method in brief: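 Reporter transcripts were quantified by RT-PCR with fluorescent primer extension and capillary electrophoresis after 24 h chemical exposure. Cells: transiently transfected HepG2 carrying cis-regulated reporter constructs; data fitted bidirectionally relative to DMSO.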

Experiment [4] is described as follows: ATG_M_19_TRANS: Attagene TRANS-FACTORIAL HepG2 Assay for M19 Transcription Factor (Internal Marker) (AID 2282974). The following applies: HepG2 Attagene TRANS-FACTORIAL M19 internal marker reporter. The method in brief: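 Multiplexed TRANS format: HepG2 liver cells bearing transient GAL4-UAS reporter units, chemical treatment 24 h, reporter transcripts quantified by RT-PCR plus capillary electrophoresis. DMSO defines baseline.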

Experiment [5] in a line: ATG_GAL4_TRANS: Attagene TRANS-FACTORIAL HepG2 Assay for GAL4 (Internal Marker) (AID 2282976). To be noted: HepG2 Attagene TRANS GAL4 internal marker reporter. The method in brief:
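RT-PCR/capillary electrophoresis readout of reporter mRNA. HepG2, transient MRTU transfection (GAL4-UAS reporters), 24 h compound exposure. Background-control endpoint, positive direction vs DMSO baseline.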

Experiment [6] has as its target Glucocorticoid receptor (Homo sapiens) (UniProt P04150). Briefly: ATG_GR_TRANS: Attagene TRANS-FACTORIAL HepG2 Assay for human Glucocorticoid Receptor (GR) (AID 2282978).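 Note: activators score as hits since higher reporter transcript over DMSO is fitted.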 The following applies: HepG2 Attagene TRANS GR reporter, mRNA transcription. The method in brief:
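Transiently transfected HepG2 cells express chimeric NR-GAL4 proteins acting on GAL4-UAS reporter units. Compounds are applied for 24 h. mRNA induction over DMSO is measured by capillary electrophoresis.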

The target in experiment [7] is Oxysterols receptor LXR-alpha (Homo sapiens) (UniProt Q13133). Briefly: ATG_LXRa_TRANS: Attagene TRANS-FACTORIAL HepG2 Assay for human Liver X Receptor alpha (LXRa) (AID 2282980). To be noted: HepG2 Attagene TRANS reporter, LXRa transactivation. The method in brief: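 Read-out: reporter transcript levels by RT-PCR plus capillary electrophoresis, fluorescence intensity. Transiently transfected HepG2, exogenous NR-GAL4 chimera, GAL4-UAS reporters; 24 h compound exposure. Activity = increase over DMSO negative control.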

For experiment [8], the target named is Oxysterols receptor LXR-beta (Homo sapiens) (UniProt P55055). In words: ATG_LXRb_TRANS: Attagene TRANS-FACTORIAL HepG2 Assay for human Liver X Receptor beta (LXRb) (AID 2282981). The following applies: HepG2 Attagene TRANS GAL4-LXRb reporter, mRNA. The method in brief:
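After 24 h chemical treatment of transfected HepG2 cells carrying exogenous NR-Gal4 chimeras, reporter mRNA was quantified by fluorescent RT-PCR and capillary electrophoresis; activity taken as increase over DMSO controls.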

Experiment [9] is described as follows: ATG_M_32_TRANS: Attagene TRANS-FACTORIAL HepG2 Assay for M32 Transcription Factor (Internal Marker) (AID 2282984).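 Note: transcript level of a background control reporter unit measured by RT-PCR and capillary electrophoresis.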 To be noted: HepG2 Attagene TRANS M32 internal marker reporter. The method in brief: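 Internal background reporter in transfected HepG2: after 24 h chemical exposure, RNA reverse-transcribed, reporter cDNA amplified, fluorescently labelled and HpaI-cut, then sized by capillary electrophoresis. Gain of signal fitted against DMSO control.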

Experiment [10] has as its target Transcriptional activator Myb (Homo sapiens) (UniProt P10242). Briefly: ATG_Myb_CIS: Attagene CIS-FACTORIAL HepG2 Assay for human Myeloblastosis (Myb) Proto-Oncogene Transcription Factor (AID 2282986; active = hit-call score of the fitted dose curve at least 0.9, where 1 is the maximum; inactive = score below 0.9). The following applies: HepG2 Attagene CIS-FACTORIAL Myb reporter transcription; actives raise or lower the signal. The method in brief:
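Using HepG2 liver cells bearing transiently transfected cis-promoter reporter constructs, the assay measures induction or loss of reporter mRNA after 24 hours of dosing. Detection used fluorescently labeled RT-PCR products separated by capillary electrophoresis.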

Experiment [11] deals with Nuclear respiratory factor 1 (Homo sapiens) (UniProt Q16656). Briefly: ATG_NRF1_CIS: Attagene CIS-FACTORIAL HepG2 Assay for human Nuclear Respiratory Factor 1 (NRF1) Orphan Gene (AID 2282987; active = hit-call score of the fitted dose curve at least 0.9, where 1 is the maximum; inactive = score below 0.9). The following applies: HepG2 NRF1 cis-element reporter, Attagene multiplex; actives raise or lower the signal. The method in brief: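 Reporter mRNA induction or loss in HepG2 cells after 24 h dosing; cis-regulated reporter constructs report endogenous transcription-factor activity. Quantified by RT-PCR/capillary electrophoresis fluorescence, DMSO-referenced.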

In experiment [12] the target is Steroid hormone receptor ERR1 (Homo sapiens) (UniProt P11474). Briefly: ATG_ERRa_TRANS: Attagene TRANS-FACTORIAL HepG2 Assay for human Estrogen-Related Receptor alpha (ERRa) (AID 2282971). To be noted: HepG2 Attagene TRANS reporter, ERRa transactivation. The method in brief:
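Transfected HepG2, 24 h dosing, ERRa-Gal4 chimera driving GAL4-UAS reporter. Readout: reporter mRNA via RT-PCR plus capillary electrophoresis (fluorescence). Positive direction vs DMSO control.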

For experiment [13], the target named is Hepatocyte nuclear factor 4-alpha (Homo sapiens) (UniProt P41235). In words: ATG_HNF4a_TRANS: Attagene TRANS-FACTORIAL HepG2 Assay for human Hepatocyte Nuclear Factor 4 alpha (HNF4a) (AID 2282982). To be noted: HepG2 HNF4a transactivation reporter, mRNA readout. The method in brief:
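Activity of an exogenous HNF4a–Gal4 fusion scored as induced GAL4-UAS reporter transcripts after 24 h chemical exposure of transfected human HepG2 cells. Read-out via RT-PCR with 6-FAM labelling and capillary electrophoresis; rise over DMSO baseline.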

Experiment [14] can be described thus: ATG_M_06_TRANS: Attagene TRANS-FACTORIAL HepG2 Assay for M06 Transcription Factor (Internal Marker) (AID 2282983). To be noted: HepG2 Attagene TRANS M06 internal marker reporter. The method in brief:
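Read-out: fluorescent reporter cDNA fragments resolved by capillary electrophoresis after RT-PCR and HpaI cut. Source cells were HepG2 carrying transfected multi-reporter GAL4 constructs, dosed 24 h. Increase over DMSO control analysed.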

In experiment [15] the target is Estrogen receptor (Homo sapiens) (UniProt P03372). Briefly: ATG_ERa_TRANS: Attagene TRANS-FACTORIAL HepG2 Assay for human Estrogen Receptor alpha (ERa) (AID 2282970). The following applies: HepG2 Attagene TRANS ERa GAL4 reporter, mRNA. The method in brief:
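Reporter mRNA induction after 24 hours, detected by fluorescent RT-PCR and capillary electrophoresis, gives the read-out. Cells are HepG2 transiently transfected with GAL4-UAS reporter transcription units responding to chimeric NR-Gal4. Activity is taken as gain of signal over DMSO baseline.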

In experiment [16] the target is Nuclear receptor subfamily 4 group A member 2 (Homo sapiens) (UniProt P43354). In words: ATG_NURR1_TRANS: Attagene TRANS-FACTORIAL HepG2 Assay for human Nuclear Receptor Related Protein 1 (NURR1) (AID 2282985). The following applies: HepG2 Attagene TRANS reporter, mRNA readout. The method in brief:
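Reporter transcript induction, measured by RT-PCR with fluorescent labelling, HpaI digestion and capillary electrophoresis, after 24 hr dosing of human HepG2 cells transiently expressing an exogenous NR-Gal4 fusion with GAL4-UAS-driven reporters; DMSO as baseline.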

The target in experiment [17] is Nuclear receptor subfamily 1 group I member 3 (Homo sapiens) (UniProt Q14994). Briefly: ATG_CAR_TRANS: Attagene TRANS-FACTORIAL HepG2 Assay for human Constitutive Androstane Receptor (CAR) (AID 2282969).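 Note: activators raise reporter mRNA above DMSO so AC50 marks induction.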 The following applies: HepG2 Attagene TRANS-FACTORIAL CAR reporter. The method in brief: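 Signal is reporter mRNA induction relative to DMSO, measured 24 h after dosing by RT-PCR with fluorescent primer extension and capillary electrophoresis. Human HepG2 liver cells carried transiently transfected chimeric NR-Gal4/GAL4-UAS reporter constructs.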

Experiment [18] has as its target Bile acid receptor (Homo sapiens) (UniProt Q96RI1). Briefly: ATG_FXR_TRANS: Attagene TRANS-FACTORIAL HepG2 Assay for Farnesoid X Receptor (FXR) (AID 2282979).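 Note: hits raise reporter mRNA above DMSO so AC50 marks FXR activation.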 The following applies: HepG2 Attagene TRANS FXR-GAL4 reporter transcription. The method in brief:
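Read-out: fluorescent reporter transcripts quantified by capillary electrophoresis after RT-PCR of total RNA. Source cells were HepG2 transiently carrying chimeric NR-GAL4 plus GAL4-UAS reporter units, dosed 24 h. Activity fitted upward relative to DMSO baseline.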

Chain of Nuclear receptor subfamily 4 group A member 2 (Homo sapiens) (P43354 whole entry, looked up, the tested form may be a part): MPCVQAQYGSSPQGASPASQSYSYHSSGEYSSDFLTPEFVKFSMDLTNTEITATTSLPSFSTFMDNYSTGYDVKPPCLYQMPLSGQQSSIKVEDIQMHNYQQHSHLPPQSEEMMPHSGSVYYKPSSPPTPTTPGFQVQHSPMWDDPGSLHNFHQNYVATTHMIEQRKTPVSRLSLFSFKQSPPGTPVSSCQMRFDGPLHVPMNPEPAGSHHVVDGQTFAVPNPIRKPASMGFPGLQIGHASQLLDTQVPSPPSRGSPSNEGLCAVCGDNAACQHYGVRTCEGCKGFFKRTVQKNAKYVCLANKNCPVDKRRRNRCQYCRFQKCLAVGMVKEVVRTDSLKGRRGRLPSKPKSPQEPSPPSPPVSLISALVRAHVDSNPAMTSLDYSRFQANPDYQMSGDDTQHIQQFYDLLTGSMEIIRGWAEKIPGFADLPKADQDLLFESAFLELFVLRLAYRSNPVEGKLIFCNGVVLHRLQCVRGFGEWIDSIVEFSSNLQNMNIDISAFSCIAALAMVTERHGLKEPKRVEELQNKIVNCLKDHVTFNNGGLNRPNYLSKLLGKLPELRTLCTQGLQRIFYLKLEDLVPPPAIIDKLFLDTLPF
Chain of Steroid hormone receptor ERR1 (Homo sapiens) (P11474 whole entry, looked up, the tested form may be a part): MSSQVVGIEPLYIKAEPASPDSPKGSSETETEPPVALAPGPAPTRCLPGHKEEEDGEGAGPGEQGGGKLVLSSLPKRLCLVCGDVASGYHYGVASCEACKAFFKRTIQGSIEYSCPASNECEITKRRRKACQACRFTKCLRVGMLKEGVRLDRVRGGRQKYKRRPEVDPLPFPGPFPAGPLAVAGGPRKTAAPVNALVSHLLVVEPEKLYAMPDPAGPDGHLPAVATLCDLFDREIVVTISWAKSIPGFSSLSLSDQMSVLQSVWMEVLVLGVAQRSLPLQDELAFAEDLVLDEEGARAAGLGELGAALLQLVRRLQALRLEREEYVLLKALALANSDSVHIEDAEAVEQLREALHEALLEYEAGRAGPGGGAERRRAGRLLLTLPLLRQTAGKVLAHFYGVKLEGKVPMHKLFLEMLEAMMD
Chain of Glucocorticoid receptor (Homo sapiens) (P04150 whole entry, looked up, the tested form may be a part): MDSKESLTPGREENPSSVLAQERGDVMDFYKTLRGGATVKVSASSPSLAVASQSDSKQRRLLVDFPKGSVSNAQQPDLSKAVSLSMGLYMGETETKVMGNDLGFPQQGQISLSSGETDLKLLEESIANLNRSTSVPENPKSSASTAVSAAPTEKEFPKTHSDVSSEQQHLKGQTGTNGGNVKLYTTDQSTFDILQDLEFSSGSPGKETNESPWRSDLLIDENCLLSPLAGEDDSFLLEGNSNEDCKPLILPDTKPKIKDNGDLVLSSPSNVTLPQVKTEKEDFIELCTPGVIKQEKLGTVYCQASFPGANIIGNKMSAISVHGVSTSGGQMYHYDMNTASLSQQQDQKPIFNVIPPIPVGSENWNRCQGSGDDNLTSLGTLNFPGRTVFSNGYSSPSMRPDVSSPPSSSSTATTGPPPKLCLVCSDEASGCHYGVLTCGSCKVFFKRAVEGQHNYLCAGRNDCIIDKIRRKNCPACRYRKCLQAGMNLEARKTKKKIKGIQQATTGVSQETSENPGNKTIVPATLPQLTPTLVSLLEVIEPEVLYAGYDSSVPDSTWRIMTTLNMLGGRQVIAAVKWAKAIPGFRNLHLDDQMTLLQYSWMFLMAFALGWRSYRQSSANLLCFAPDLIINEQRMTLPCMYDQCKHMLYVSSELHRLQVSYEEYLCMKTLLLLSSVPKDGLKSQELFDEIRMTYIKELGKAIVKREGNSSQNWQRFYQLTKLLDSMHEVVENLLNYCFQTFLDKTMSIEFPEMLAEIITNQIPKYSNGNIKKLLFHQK
Chain of Nuclear respiratory factor 1 (Homo sapiens) (Q16656 whole entry, looked up): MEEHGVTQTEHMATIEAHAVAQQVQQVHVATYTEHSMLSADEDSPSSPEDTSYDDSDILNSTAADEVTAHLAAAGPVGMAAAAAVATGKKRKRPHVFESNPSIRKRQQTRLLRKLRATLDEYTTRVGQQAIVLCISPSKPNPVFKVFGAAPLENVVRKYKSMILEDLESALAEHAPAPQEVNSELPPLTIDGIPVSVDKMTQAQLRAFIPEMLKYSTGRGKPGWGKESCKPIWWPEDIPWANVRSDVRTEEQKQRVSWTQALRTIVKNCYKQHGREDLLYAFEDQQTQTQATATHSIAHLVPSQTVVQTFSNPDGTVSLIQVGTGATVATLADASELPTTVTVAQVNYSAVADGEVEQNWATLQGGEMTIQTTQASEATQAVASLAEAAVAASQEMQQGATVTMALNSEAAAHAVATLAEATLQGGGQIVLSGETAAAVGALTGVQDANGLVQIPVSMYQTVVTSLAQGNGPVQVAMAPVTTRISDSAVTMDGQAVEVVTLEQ
Chain of Oxysterols receptor LXR-alpha (Homo sapiens) (Q13133 whole entry, looked up, the tested form may be a part): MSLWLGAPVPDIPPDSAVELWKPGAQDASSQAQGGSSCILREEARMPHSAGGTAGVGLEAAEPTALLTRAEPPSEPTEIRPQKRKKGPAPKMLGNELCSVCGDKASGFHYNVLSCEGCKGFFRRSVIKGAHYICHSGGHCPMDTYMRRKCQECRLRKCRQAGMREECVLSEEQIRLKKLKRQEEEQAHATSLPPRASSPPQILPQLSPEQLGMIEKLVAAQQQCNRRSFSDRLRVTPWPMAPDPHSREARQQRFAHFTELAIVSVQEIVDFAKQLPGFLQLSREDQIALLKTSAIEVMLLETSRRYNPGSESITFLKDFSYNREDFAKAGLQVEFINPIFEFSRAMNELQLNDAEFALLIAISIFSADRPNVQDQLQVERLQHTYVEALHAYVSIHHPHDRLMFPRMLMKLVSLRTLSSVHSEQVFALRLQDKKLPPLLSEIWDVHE
Chain of X-box-binding protein 1 (Homo sapiens) (P17861 whole entry, looked up): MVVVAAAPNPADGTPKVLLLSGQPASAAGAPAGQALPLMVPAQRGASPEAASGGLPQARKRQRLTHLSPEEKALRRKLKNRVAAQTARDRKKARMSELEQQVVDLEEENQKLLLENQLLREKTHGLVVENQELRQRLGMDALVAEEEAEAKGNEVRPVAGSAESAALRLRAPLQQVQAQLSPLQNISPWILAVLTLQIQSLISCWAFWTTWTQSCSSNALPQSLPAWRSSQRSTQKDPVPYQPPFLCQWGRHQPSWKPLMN
Chain of Transcriptional activator Myb (Homo sapiens) (P10242 whole entry, looked up): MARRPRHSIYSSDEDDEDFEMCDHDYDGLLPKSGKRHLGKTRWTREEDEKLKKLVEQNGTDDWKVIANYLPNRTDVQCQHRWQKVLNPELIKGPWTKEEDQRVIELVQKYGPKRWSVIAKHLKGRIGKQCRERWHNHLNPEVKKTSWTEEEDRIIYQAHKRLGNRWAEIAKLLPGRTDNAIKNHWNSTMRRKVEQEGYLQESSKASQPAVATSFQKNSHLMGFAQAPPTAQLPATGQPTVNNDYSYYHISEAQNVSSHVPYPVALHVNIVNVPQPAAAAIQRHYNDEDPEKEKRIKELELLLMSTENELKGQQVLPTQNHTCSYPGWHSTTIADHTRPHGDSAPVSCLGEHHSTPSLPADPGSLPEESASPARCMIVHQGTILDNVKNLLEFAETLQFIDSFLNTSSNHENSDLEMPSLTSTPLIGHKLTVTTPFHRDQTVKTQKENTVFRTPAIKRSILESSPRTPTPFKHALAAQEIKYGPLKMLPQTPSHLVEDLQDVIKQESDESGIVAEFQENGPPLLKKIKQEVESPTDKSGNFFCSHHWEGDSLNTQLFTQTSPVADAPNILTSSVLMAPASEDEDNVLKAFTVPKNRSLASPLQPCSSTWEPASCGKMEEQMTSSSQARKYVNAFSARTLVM
Chain of Oxysterols receptor LXR-beta (Homo sapiens) (P55055 whole entry, looked up, the tested form may be a part): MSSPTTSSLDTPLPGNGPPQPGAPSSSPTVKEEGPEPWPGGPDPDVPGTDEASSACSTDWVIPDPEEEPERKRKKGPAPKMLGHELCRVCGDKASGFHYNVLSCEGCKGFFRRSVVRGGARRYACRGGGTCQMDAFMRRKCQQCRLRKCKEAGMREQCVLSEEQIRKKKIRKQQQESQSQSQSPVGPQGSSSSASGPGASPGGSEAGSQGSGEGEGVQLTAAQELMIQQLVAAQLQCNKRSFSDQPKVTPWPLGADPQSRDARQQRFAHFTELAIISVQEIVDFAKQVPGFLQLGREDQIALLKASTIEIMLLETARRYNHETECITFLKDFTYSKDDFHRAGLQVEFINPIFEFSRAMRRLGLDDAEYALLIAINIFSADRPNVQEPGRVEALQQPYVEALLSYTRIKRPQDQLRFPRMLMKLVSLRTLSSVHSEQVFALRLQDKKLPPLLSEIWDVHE
Chain of Hepatocyte nuclear factor 4-alpha (Homo sapiens) (P41235 whole entry, looked up, the tested form may be a part): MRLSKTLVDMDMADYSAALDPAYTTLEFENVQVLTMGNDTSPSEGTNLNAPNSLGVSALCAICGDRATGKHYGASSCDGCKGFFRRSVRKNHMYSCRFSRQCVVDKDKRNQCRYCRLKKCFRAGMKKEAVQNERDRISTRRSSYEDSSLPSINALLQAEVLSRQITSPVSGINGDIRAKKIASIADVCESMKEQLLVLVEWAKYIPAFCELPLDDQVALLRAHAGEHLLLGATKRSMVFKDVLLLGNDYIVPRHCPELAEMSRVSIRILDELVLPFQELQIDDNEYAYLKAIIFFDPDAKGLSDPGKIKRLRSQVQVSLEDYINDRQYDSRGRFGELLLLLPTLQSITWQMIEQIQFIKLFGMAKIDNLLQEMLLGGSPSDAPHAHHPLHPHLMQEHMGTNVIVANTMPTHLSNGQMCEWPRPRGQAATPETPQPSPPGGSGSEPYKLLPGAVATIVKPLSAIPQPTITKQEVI
Chain of Nuclear receptor subfamily 1 group I member 3 (Homo sapiens) (Q14994 whole entry, looked up, the tested form may be a part): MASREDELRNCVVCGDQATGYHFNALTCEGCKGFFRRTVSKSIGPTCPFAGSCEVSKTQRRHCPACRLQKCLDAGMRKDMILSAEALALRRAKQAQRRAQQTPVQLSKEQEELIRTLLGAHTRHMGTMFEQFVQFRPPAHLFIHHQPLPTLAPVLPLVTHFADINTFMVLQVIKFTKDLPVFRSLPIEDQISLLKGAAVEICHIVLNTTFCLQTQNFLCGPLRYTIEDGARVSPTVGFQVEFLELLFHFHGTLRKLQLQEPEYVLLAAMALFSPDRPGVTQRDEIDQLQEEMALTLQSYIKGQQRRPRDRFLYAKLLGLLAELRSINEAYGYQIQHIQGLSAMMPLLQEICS

Regarding `C=C(C)C(=O)OCCOC(=O)CC(C)=O`, the result in experiment [1], in [2], in experiment [3], in experiment [4], in experiment [5] and in [6] was inactive. Also, the outcome in experiment [7], in experiment [8], in experiment [9], in experiment [10] and in experiment [11] was inactive.

For `CC[C@]12CCCN3CCc4c(n(c5ccccc45)[C@@](O)(C(=O)OC)C1)[C@@H]32`, the outcome in experiment [1], in experiment [2], in [12], in experiment [3], in [13] and in experiment [14] was inactive. The compound was called inactive in [9], in [10] and in experiment [11].

`CCC(C(=O)NC(N)=O)c1ccccc1` (centres undefined): the result in experiment [1], in [2], in experiment [12], in [3], in [4] and in [8] was inactive. The compound was called inactive in experiment [14], in experiment [9] and in [11].

In the case of `Cc1ccccc1C=O`, the compound was called inactive in experiment [1], in experiment [2], in experiment [15], in experiment [3], in [4] and in experiment [6]. The result in experiment [7], in experiment [8], in experiment [13], in experiment [9], in experiment [16] and in experiment [10] was inactive. In addition, the result in experiment [11] was inactive.

On to `CCCCCCCCCCCCCCCC(=O)O`, for which the compound was classed as inactive in [1], in experiment [2], in experiment [17], in experiment [3], in [5] and in experiment [14]. Further, the compound was classed as inactive in [9], in experiment [16] and in experiment [10].

For orientation: AC50 means the concentration giving half of the maximal activity seen. Take `COCCCOc1ccnc(CS(=O)c2nc3ccccc3[nH]2)c1C` (centres undefined): the compound was called inactive in experiment [1], in experiment [2], in experiment [12], in [3], in experiment [6] and in experiment [14]. The compound was called inactive in [9], in experiment [16] and in experiment [11]. Further, the AC50 in [7] is 23.2 µM (active); in experiment [8], 27.9 µM (active).

In the case of `COc1ccc(Cl)cc1C`, the result in [1], in experiment [2], in experiment [12], in [3], in experiment [4] and in experiment [5] was inactive. For the same compound, the outcome in [14], in experiment [9], in experiment [10] and in [11] was inactive.

Consider `NCCCCCCN`, for which the outcome in [1], in experiment [2], in [12], in experiment [3], in experiment [4] and in [5] was inactive. Besides, the compound was called inactive in experiment [8], in experiment [13], in experiment [9], in experiment [16], in experiment [10] and in experiment [11].

Take `CCCCC/C=C/C=C/C=O`: the compound was called inactive in [1], in experiment [2], in [17], in experiment [3], in experiment [5] and in experiment [6]. The outcome in [18], in experiment [7], in experiment [14], in experiment [9], in experiment [16] and in experiment [10] was inactive. The compound was called inactive in [11].

On to `CC(C)[C@@H]1CC[C@@H](C)CC1=O`, for which the outcome in experiment [1], in experiment [2], in experiment [3], in experiment [4], in [13] and in experiment [10] was inactive. Moreover, the outcome in [11] was inactive.

For `CCCCC[Si](OCC)(OCC)OCC`, the outcome in experiment [1], in experiment [2], in [3], in experiment [5], in [7] and in experiment [8] was inactive. Also, the outcome in [14], in experiment [10] and in experiment [11] was inactive.

On to `CCCCCCCCCCCCOCCO`, for which the outcome in [1], in experiment [2], in experiment [5], in experiment [6], in experiment [7] and in [14] was inactive. In addition, the outcome in experiment [9], in experiment [16] and in experiment [10] was inactive. For the same compound, the results for the AC50 in experiment [3] and in experiment [11] were 55.5 µM (active) and 52.5 µM (active), respectively.
